# TTR transcr act – activators of transthyretin transcription | 92,000 compounds, 1.3% hits | SH-SY5Y TTR promoter Gaussia luciferase, luminescence; 100% = recombinant luciferase protein wells | activation, % at 16.7 µM;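 active = activation above the mean of all tested compounds plus 3 SD, cut at about 9.5% in these data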;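 also: cells exposed to compounds for one day before reading; 0% = median of all test compound wells on the plate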
# TTR inh HuH7 – decreases TTR transcription in HuH7 cells in activator counter-screen. shares compounds with TTR transcr act. 1,100 compounds, 4% hits. inhibition, % at 16.7 µM. HuH7 TTR promoter-Gaussia luciferase reporter, luminescence. AID 1117279;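 active = average inhibition above the solvent-only control wells' mean plus 3 SD, cut at about 15% in these data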;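 also: 0% = cells with DMSO only and 100% = cells with inhibitor control FD; inhibitors lower well luminescence so higher value means more inhibition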
# TTR up confirm – confirmation of human transthyretin transcription activators | SHSY5Y TTR promoter Gaussia luciferase, luminescence; 100% = purified Lucia enzyme wells, no cells | shares compounds with TTR transcr act | 1,100 tested, under 10 active | AID 1117280 | activation, % at 16.7 µM;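 active = mean activation above a set limit taken from the earlier primary screen, cut at about 11% in these data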;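 also: 0% = DMSO-treated cells and 100% = recombinant Lucia luciferase without cells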
# * = called active by the depositor. This is one part of a sample in which hits are shown more often than they occur.
SMILES,TTR transcr act,others
CCC(C)NCCCCOc1ccc(Br)cc1 (stereo not given),10*,TTR inh HuH7=-6;TTR up confirm=0
Cc1ccnn1CC(=O)N/N=C/c1cccs1,-1,
CN(CC(=O)Nc1ccccc1C(=O)NC1CC1)Cc1ccc(N(C)C)cc1,0,
CC(C)[C@@H]1Cc2[nH]n(C)c(=O)c2[C@H](c2ccc(Cl)cc2)O1,2,
C#CCNC(=O)CSCc1nc(-c2ccc(OCC)cc2)oc1C,1,
CC(C)(C)N1NC2(CCCCC2)NC1=S,12*,TTR inh HuH7=-16;TTR up confirm=1
Cn1ccsc1=NC(=O)c1ccccc1OC(F)F,1,
Cc1cccc(N2CCN(C(=O)N3CCOCC3)CC2)c1C,1,
CCCCNC(=O)C[C@H]1C(=O)N(Cc2ccc(OC)cc2)C2=CCCCC[C@@]21C(=O)OC,-1,
Cc1ccccc1OCC(=O)OCC(=O)c1ccc(-c2ccccc2)cc1,9,
O=C(NNc1ccc([N+](=O)[O-])cn1)Nc1ccc(N=Nc2ccccc2)cc1,0,
COc1ccc(Cl)cc1C(=O)O/N=C(\N)c1ccncc1,1,
CC(C)c1ccc(NC(=O)CNS(=O)(=O)c2ccc(F)cc2)cc1,-2,
Cn1nc(C(C)(C)C)cc1N1C(=O)CCC1(C)C(=O)NC1CCCCC1 (stereo not given),-1,
CC(C)N1CCCCC(NC(=O)c2ccccc2)C1=O (stereo not given),1,
CCOC(=O)C(NC(=O)c1ccccc1)(OCC1(CC)COC1)C(F)(F)F (stereo not given),-3,
COc1ccc(CC(=O)Oc2ccc(Cl)cc2Br)cc1S(=O)(=O)N1CCOCC1,0,
S=C(NC1CCCC1)N1CCN(c2ccccn2)CC1,4,
CC1(c2ccc(OC(F)F)cc2)NC(=O)N(CC(=O)Nc2ccc3c(c2)OCO3)C1=O (stereo not given),-2,
O=C(Cc1cccc(NC(=O)C2CCCN(C(=O)C3CCCC3)C2)c1)Nc1ccc(C(=O)N2CCOCC2)cc1 (stereo not given),1,
O=C(NCCc1ccccc1)OCc1cn(Cc2ccc(Cl)cc2)nn1,0,
COCCN(C(=O)COC(=O)c1cc2c(s1)CCCC2)c1c(N)n(Cc2ccccc2)c(=O)[nH]c1=O,2,
COc1ccc(C(NC(=O)C2CCCCC2)c2c(O)ccc3ccccc23)cc1 (stereo not given),-1,
COc1ccc(C(=O)C2CCCN(Cc3cccc4c3OCO4)C2)cc1OC (stereo not given),0,
CCOc1ncccc1C(=O)N(CCC(C)C)c1c(N)n(Cc2ccccc2)c(=O)[nH]c1=O,17*,TTR inh HuH7=-5;TTR up confirm=0
SMILES,TTR transcr act,others
O=C(O)CNS(=O)(=O)c1cccc(Cl)c1,15*,TTR inh HuH7=-11;TTR up confirm=4
CCOC(=O)c1ccc(NC(=O)CN(Cc2ccc(Cl)cc2)S(C)(=O)=O)cc1,0,
CCn1c(=O)n2n(c1=O)[C@]1(C=C(C)C2)CN(Cc2ccc(OC)cc2OC)C(NC(=O)c2ccccc2)=N1,1,
C=CCN1C(=O)CS/C1=N\N=C\c1cccc([N+](=O)[O-])c1,2,
CN(c1ccccc1)S(=O)(=O)c1cccc(NC(=O)CSc2nnc(C3CC3)n2C)c1,2,
Cc1ccc(S(=O)(=O)N2CCCCC2)cc1NC(=O)COC(=O)c1ccc(=O)[nH]c1,2,
CC1CCCC(C)N1C(=O)COC(=O)c1cncc(Br)c1 (stereo not given),1,
CCc1ccc(N2CC(C(=O)Nc3ccccc3N3CCCC3)CC2=O)cc1 (stereo not given),0,
CC(=O)c1cccc(NC(=O)c2ccc(-c3c(C)noc3C)c3ccoc23)c1,-2,
Cn1cnnc1SCC(=O)Nc1ccccc1,0,
C[C@@H]1C(=O)O[C@@H]2CC34[C@H]5C[C@@H](C(C)(C)C)C36[C@H](OC(=O)[C@@H]6O)OC4(C(=O)O5)[C@@]12O (stereo not given in full),23*,TTR inh HuH7=-7;TTR up confirm=2
Cc1cc(C)c2c(N)c(C(=O)Nc3ccccc3Cl)sc2n1,12*,TTR inh HuH7=-6;TTR up confirm=-1
COc1ccccc1N(CC(=O)NCC1CCCO1)C(=O)CNS(=O)(=O)c1ccc(C)cc1 (stereo not given),13*,TTR inh HuH7=-9;TTR up confirm=1
CCC[C@H]1[C@@H](OC(=O)NC2CCCCC2)CC[C@@]23CCCN2C(=O)CCC[C@@H]13,-2,
CCc1nc2ccc(C(=O)NCc3ccc4c(c3)OCO4)cn2c1N(C)Cc1ccc(OC)cc1,0,
Fc1ccc(Cn2ccc3ccc(-c4ccc5ccn(Cc6ccccc6)c5c4)cc32)cc1,2,
CC(=O)c1ccc(NC(=O)CCc2c(C)nn(-c3ccc(N4CCOCC4)nn3)c2C)cc1,-2,
N#CCNc1ccc([N+](=O)[O-])cc1C#N,-1,
O=C(Cc1cc(=O)[nH][nH]1)N/N=C/c1ccccc1Cl,7,
CCOC(=O)N1CCC(N2CCCC(C(=O)c3cccc(OC)c3)C2)CC1 (stereo not given),-2,
Cc1ccsc1C(=O)Nc1nnc(-c2ccco2)o1,16*,TTR inh HuH7=0;TTR up confirm=0
CN(C)CCCNC(=O)c1cc(C(=O)Cc2ccccc2)c[nH]1,21*,TTR inh HuH7=-11;TTR up confirm=0
COC(=O)[C@]12C[C@H](CC(=O)N3CCC(c4ccccc4)CC3)C(=O)N(Cc3ccc(Cl)cc3Cl)C1=C[C@H](C1CCCC1)O[C@@H]2C,-1,
COC(=O)[C@H](CC1(c2cn(S(=O)(=O)CC[Si](C)(C)C)c3ccccc23)C(=O)Nc2ccccc21)NC(=O)OC(C)(C)C (stereo not given in full),-1,
O=C(c1ccccc1)c1cccs1,1,
SMILES,TTR transcr act,others
COc1cc(NC(=S)N(C)C)c(OC)cc1Cl,3,
O=C(Nc1ccc(C(O)(C(F)(F)F)C(F)(F)F)cc1)c1ccccc1C(F)(F)F,6,
COc1cc(NC(=O)COC(=O)c2n[nH]c3ccccc23)c(C)cc1[N+](=O)[O-],-1,
COCC(=O)Nc1cc(OC)c(Cl)cc1OC,-2,
O=C(c1cccs1)N1C[C@H](O)[C@@H](n2cc(C3CC3)nn2)C[C@@H]1c1ccccc1,-1,
COc1ccc(S(=O)(=O)N2CCC[C@H]2C(=O)NCc2ccc(Cl)cc2)cc1,2,
CC(C)(C)NC(=O)C(c1cccnc1)N(C(=O)c1cnc[nH]1)c1ccc(C(C)(C)C)cc1 (stereo not given),-3,
CCOc1ccc(C(=O)NCc2ccccc2OC)cc1,15*,TTR inh HuH7=-12;TTR up confirm=0
CN(CCc1ccccc1)C(=O)c1cccc(NC(=O)Cc2cccc(NC(=O)C3CCN(C(=O)C4CCC4)CC3)c2)c1,-2,
Cc1ccc(S(=O)(=O)N2CCNC(=O)C2)c(C)c1,6,
O=C(CN1C(=O)C(=O)N(Cc2ccco2)C1=O)c1c[nH]c2ccccc12,11*,TTR inh HuH7=-14;TTR up confirm=6
Cc1noc(C)c1COc1ccccc1C(=O)NC1CCC(C)CC1 (stereo not given),4,
Cc1ccc2c(c1)-n1c(nc3ccccc3c1=O)C(Cc1ccccc1)NC2=O (stereo not given),-1,
COC(=O)c1cc(COC(=O)c2nc3nc(C)cc(C)n3n2)oc1C,10*,TTR inh HuH7=-11;TTR up confirm=-1
O=C(NCCc1ccccc1)OCc1cn(-c2ccc(F)cc2)nn1,3,
O=C(CN1C(=O)S/C(=C\c2ccccn2)C1=O)Nc1ccc(F)cc1,-1,

# Compound activity from PubChem BioAssay.
